Viability data for 92 molecules are collected here from PubChem BioAssay AID827 (SRMLSC, 2007).

About 1,700 (1.2%) of roughly 140,000 compounds were called active.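 The calls were made as follows: active = viability at or below a set limit, 4 SD under the median of all tested compounds (cut at about 3.7% in these data); inactive = the rest.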 Shown is part of a subset that was picked to be rich in actives.

This assay in a line: growth suppression of PTEN-null HCT116, primary screen, cell-based, CellTiter-Glo (AID 827).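 Also: PTEN knockout HCT116 line with beta catenin targeted HCT116 as companion control.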 As to conditions: 60 h, at 10 µM, active compounds read low. On the technique in general: ATP-based viability assays read luminescence as a measure of living cells.
Broadly, the viability is a read-out of living cells in per cent, often relative to untreated cells. As for `COc1ccc(C/C(C)=N/NC(=O)c2cc(C)oc2C)cc1`, the viability was 98.5% (inactive). In the case of `CCn1cc(/C=C2/SC(=S)NC2=O)c(C)n1`, the viability is 103% (inactive). Then `C/C(=N\NC(=O)c1ccc(CSc2nc(C)cc(C)n2)cc1)C1CCCCC1`, with 93% (inactive). The result for `C/C(O)=C\c1nc(=O)c2c(C)cc(C)nc2n1-c1ccccc1` reads 2.19% (active); that for `CCCCCNC(=O)c1cccnc1SCC(=O)Nc1ccccc1OC`, 91.1% (inactive). Then `CCC(CC)C(=O)N1CC(=O)Nc2ccc(Br)cc2C1c1ccccc1` (configuration not stated), with 71.6% (inactive).

As to `O=C(O)c1cnn2c(C(F)(F)F)cc(-c3ccccc3)nc12`, the viability was 95.3% (inactive). For the molecule `N=C1C(=O)OCC1c1ccccc1NC(=O)CN1CCCCC1` (configuration not stated), the viability was 83.9% (inactive). Then `CC(C[N+](C)(C)C)OC(N)=O` (configuration not stated), with 1.03% (active).

With `CC(=O)c1cc(-c2ccccc2)n(CCC(=O)NC2CCCCCC2)c1C`, the viability is 74.8% (inactive).

`CCOC(=O)c1c(C)[nH]c2c1-c1ccccc1C(=O)C2=O`: the viability was 1.66% (active). Turning to `NS(=O)(=O)c1ccc(CCNC(=S)Nc2ccc(S(N)(=O)=O)cc2)cc1`, the viability is 96.8% (inactive). For the molecule `COc1cccc(/C=N/NC(=O)c2cccc([N+](=O)[O-])c2)c1OS(=O)(=O)c1ccc(C)cc1`, the viability is 71.7% (inactive). Regarding `COc1ccc2nc(Nc3nc4ccc(NC(C)=O)cc4s3)sc2c1`, the viability was 1.64% (active). The result for `N#CCSc1nc2ccccc2c(=O)n1-c1ccccc1` reads 90.5% (inactive); that for `Cc1nc(-c2ccccc2)sc1C(=O)/C=C/c1ccccc1`, 6.16% (inactive). The result for `Cc1nc2ccccc2cc1O` reads 103% (inactive); that for `O=C(/C=C/Sc1ncn[nH]1)c1ccc(Cl)cc1`, 2.52% (active). Then `CCCCCC(=O)NC(=S)NNC(=O)c1ccc([N+](=O)[O-])cc1`, with 37.4% (inactive); and `CN(C)S(=O)(=O)c1cc(NC(=O)CN2C(=O)NC3(CCCc4ccccc43)C2=O)ccc1Cl` (configuration not stated), with 59.3% (inactive); and `CC(C)CC[n+]1ccn(C2=C([O-])c3ccccc3C(=O)/C2=N\S(=O)(=O)c2ccccc2)c1`, with 3.35% (active). For `COc1ccc(CC(=O)N/N=C(\C)c2ccccn2)cc1`, the viability was 4.88% (inactive). The result for `Cc1cc(C(=O)N/N=C/c2cc([N+](=O)[O-])cc(C)c2O)n[nH]1` reads 83% (inactive); that for `Cc1coc2c(O)cc3c(c12)OC1(N2CCCCC2)C(=O)NCCCC31` (configuration not stated), 2.96% (active).

As to `COC(=O)CN1C(=S)N(c2ccccc2)C(=O)C1CC(=O)Nc1ccc(Cl)cc1` (configuration not stated), the viability was 91.3% (inactive). Then `COc1ccc(CC(=O)Nc2ccc(C(=O)NC(C)(C)C)cc2)cc1`, with 92.4% (inactive); and `CCOC(=O)CN(Cc1ccc(OC)c(OC)c1)S(=O)(=O)c1ccc(OC)cc1`, with 96.9% (inactive). The result for `CCOC(=O)c1c(C)[nH]c(=S)c(C#N)c1-c1ccccc1` reads 102% (inactive); that for `CCCCc1nc(NCCN)c(C#N)c2c1CSC(C)(C)C2`, 2.15% (active).

For `CC(=O)NCCC(=O)Nc1nc(C)c(Cc2ccc3c(c2)OCO3)s1`, the viability is 99.8% (inactive). Then `COc1ccc2nc(NC(=O)[C@@H]3CCCN3C(=O)c3cccs3)sc2c1`, with 85.2% (inactive). The result for `Cc1cccc(NC(=O)c2sc(-c3ccccc3)nc2-c2ccc([N+](=O)[O-])cc2)c1` reads 73.5% (inactive); that for `CCOC(=O)C1=C(C)N=c2s/c(=C\C(=O)OC)c(=O)n2C1c1ccc(OC)cc1` (configuration not stated), 95.2% (inactive); that for `CCOC(=O)c1ccc(N/C(=N/S(=O)(=O)c2ccccc2)c2ccccc2)cc1`, 102% (inactive). Consider `O=C(CCC(=O)c1cccs1)NCc1ccccc1`, for which the viability was 97.4% (inactive). The result for `CC(=O)NC(C)c1nc2ccccc2n1Cc1ccccc1F` (configuration not stated) reads 102% (inactive); that for `O=C(CC(O)(C(F)(F)F)C(F)(F)F)Nc1ccc(Cl)c(Cl)c1`, 2.05% (active); that for `COc1cc(NC(=O)COC(=O)CSc2ccc3ccccc3c2)c(C)cc1[N+](=O)[O-]`, 96.9% (inactive).

On to `CCOC(=O)c1ccccc1NS(=O)(=O)c1ccc(OC)cc1`, for which the viability is 15.6% (inactive).

With `N=c1c2c(-c3ccccc3)c(-c3ccccc3)oc2ncn1Cc1ccco1`, the viability was 54.2% (inactive). Then `CCCC(O)(CCC)C(=O)NN(C(=O)CCl)c1cccc(C)c1`, with 32.7% (inactive); and `CCn1c(SCc2ccc(C)cc2)nnc1-c1nn(-c2ccccc2)ccc1=O`, with 87.8% (inactive); and `O=C(CN1C(=O)NC2(CCCCCC2)C1=O)NCc1cccs1`, with 102% (inactive). The result for `Cc1ccc(C(=O)NCC2CCCO2)o1` (configuration not stated) reads 101% (inactive).

As to `O=C(CCCN1C(=O)c2cccc3cccc(c23)C1=O)N1CCN(Cc2ccc3c(c2)OCO3)CC1`, the viability is 89.4% (inactive).

For `C=CCc1cccc2cc(C(=O)OCC)c(=O)oc12`, the viability was 104% (inactive).

`CN1CCN(CCCNC(=O)c2cc3c(=O)oc4ccccc4c3s2)CC1`: the viability is 109% (inactive).

Consider `C=CCNC(=O)COC(=O)c1ccccc1C(=O)N(C)C1CCCCC1`, for which the viability was 92.8% (inactive).

For `CSCC[C@H](NC(=O)OC(C)(C)C)C(=O)N/N=C/c1cc2ccc(C)cc2nc1Cl`, the viability was 1.55% (active).

As for `O=C(NCCc1ccccc1)C1CCC(Cn2c(=O)c3ccccc3n(Cc3cccnc3)c2=O)CC1` (configuration not stated), the viability is 63.7% (inactive). For `CCCc1cc(=O)[nH]c(SCC(=O)N2CCN(S(=O)(=O)c3ccc(C)cc3C)CC2)n1`, the viability is 93% (inactive).

Regarding `CC(C)(C)c1ccc(C(=O)CSc2ncn[nH]2)cc1`, the viability was 94.8% (inactive). As to `CCN(CC)CCn1c(/N=C/c2cc(Br)ccc2O)nc2ccccc21`, the viability is 94% (inactive). For the molecule `CN(Cc1ccccc1)Cc1ccccc1F`, the viability is 101% (inactive). The result for `CC(C)(C)C1CCC(OC(=O)CCC(=O)Nc2ccccc2)CC1` (configuration not stated) reads 87% (inactive); that for `CCOc1cc(N2CCOCC2)c(OCC)cc1NC(=O)COC(=O)[C@H](Cc1c[nH]c2ccccc12)NC(C)=O`, 93.5% (inactive); that for `N#C/C(C(=O)N1CCOCC1)=C1/SC(Cc2ccc(F)cc2)C(=O)N1c1ccccc1` (configuration not stated), 89.2% (inactive). The result for `COc1ccc(C(CCN(Cc2ccc(OC)c(OC)c2)C(=O)CCl)c2ccccc2)cc1` (configuration not stated) reads 1.54% (active); that for `CCN(CC)c1ccc(S(=O)(=O)N2CCOCC2)cc1NC(=O)CSc1cccc[n+]1[O-]`, 93.9% (inactive); that for `CCCC(=O)Nc1ccc(C(=O)N/N=C/c2ccc[nH]2)cc1`, 80.1% (inactive). Regarding `CCCCC(C(=O)OCC(=O)c1ccc(OC)cc1)N1C(=O)c2ccccc2C1=O` (configuration not stated), the viability was 97.5% (inactive). Then `c1ccc(-c2cc3c(NCC4COc5ccccc5O4)ncnc3s2)cc1` (configuration not stated), with 42.1% (inactive); and `CCOc1ccc(S(=O)(=O)N(CC(=O)NCC(F)(F)F)Cc2ccco2)cc1`, with 99.2% (inactive). The result for `Cc1cccc(C(=O)OCC(=O)Nc2sc3c(c2C#N)CCC3)c1` reads 95.8% (inactive). The result for `CCCNC(=O)OC[C@H]1O[C@H](CCO/N=C/[C@@H](NS(=O)(=O)c2ccc(C)cc2)[C@H](C)/C=C/CC(=O)OC)C=C[C@@H]1Oc1ccc(OC)cc1` reads 0.23% (active); that for `CC(=O)NC1C(OCc2ccccc2)OC(COC(C)=O)C(OC(C)=O)C1OC(C)=O` (configuration not stated), 96.9% (inactive); that for `CCN(CC)CCOc1ccc2c(c1)C(=NNC(=O)c1ccccn1)c1cc(OCCN(CC)CC)ccc1-2`, 0.61% (active). As for `O=C(Nc1cccc2ccccc12)c1onc2c1CCCC2`, the viability was 0.29% (active).

As to `C/C(=N/NC(=O)C1COc2ccccc2O1)c1ccco1` (configuration not stated), the viability was 96.5% (inactive). The result for `COc1ccccc1N1N=C(c2cccs2)CC1c1ccccc1` (configuration not stated) reads 65% (inactive); that for `S=c1[nH]nc(-c2cccnc2)n1/N=C/C(Cl)=C\c1ccccc1`, 8.01% (inactive); that for `COc1ccc(CCC(=O)OCC(=O)Nc2ccc(C)c(S(=O)(=O)N(C)C)c2)cc1`, 96.3% (inactive). The result for `CC1CCN(c2ccc(C(=O)Nc3nnc(C4CC4)s3)cc2[N+](=O)[O-])CC1` reads 96.1% (inactive). Then `Cc1cc(F)ccc1S(=O)(=O)N1CCCOC1CNC(=O)C(=O)NCCC1=CCCCC1` (configuration not stated), with 93.5% (inactive); and `Cc1c(C(=O)NCCCc2ccccc2)cccc1[N+](=O)[O-]`, with 44.8% (inactive). As for `CC(=O)c1ccc(NC(=S)NC(=O)CC(C)C)cc1`, the viability was 98.8% (inactive). The result for `Cc1ccc(-n2nc(C)c(/C=N/NC(=O)c3cccs3)c2Cl)cc1` reads 55.5% (inactive); that for `CCCCOc1ccc(C(=O)NN2CCN(C)CC2)cc1`, 102% (inactive); that for `Cc1ccc(Oc2cc(NC(=O)CCCn3nc(C)c([N+](=O)[O-])c3C)cc([N+](=O)[O-])c2)cc1`, 71.1% (inactive). The result for `CSc1nc2ccccc2cc1/C=C(\C#N)c1ccc(Cl)cc1Cl` reads 3.51% (active); that for `Cc1cccc(NC(=O)CSc2nc3[nH]ncc3c(=O)[nH]2)c1`, 90.2% (inactive). As for `NC1=NN(c2cccc(C(=O)O)c2)C(=O)C1`, the viability was 104% (inactive). Consider `O=[N+]([O-])c1ccc(N2CCN(S(=O)(=O)c3ccccc3)CC2)cc1N1CCc2ccccc2C1`, for which the viability is 89.4% (inactive). For the molecule `Cc1nn(C)c(C(=O)NNC(=S)NC2CCCCC2)c1Cl`, the viability was 95.4% (inactive). The result for `COc1cc(NS(=O)(=O)c2ccccc2)ccc1-n1nc(C)cc1C` reads 94.5% (inactive). As to `CC(=O)c1c(C)[nH]c(C(=O)OCC(=O)Nc2sc3c(c2C#N)CCCC3)c1C`, the viability is 66.9% (inactive). Consider `O=C(/C=C/c1ccccc1)c1ccccc1O`, for which the viability was 83.3% (inactive). Then `O=[N+]([O-])c1ccc(C=Nc2ccc(Cl)cc2Cl)s1`, with 2.41% (active).

In the case of `COc1ccccc1N1CCN(C(=O)CN(Cc2ccc(Cl)cc2)S(C)(=O)=O)CC1`, the viability is 68.5% (inactive). Then `OC(CNCC1CCCO1)Cn1c2ccc(Br)cc2c2cc(Br)ccc21` (configuration not stated), with 1.31% (active); and `COC(=O)c1cc(C(=O)N(Cc2ccccc2)c2ccccn2)cc([N+](=O)[O-])c1`, with 94.2% (inactive). As for `O=C(Nc1ccccc1)c1cc2ccccc2[nH]1`, the viability was 66.4% (inactive).
